For 110 molecules, outcome results are on record in PubChem BioAssay AID2252 (Southern Research Specialized Biocontainment Screening …, 2010).

Structures are written as SMILES. Hit rate of the full screen: of about 2,300 compounds, about 1,500 (65%) were called active. The rule behind the calls is not given here. So high a share suggests a set chosen from earlier hits. These entries were drawn from the full list.

The nature of the assay: PubChem AID 2252. To be noted: THP-1 viability, CellTiter-Glo luminescence, 72 h; min viability: minimum viability across concentrations, concentration not given here; series mostly up to 50 µM. In general terms: ATP-based viability assays read luminescence as a measure of living cells.
With `COCCn1nnnc1C(c1cccc(OC)c1OC)N1CCN(C2CCCCC2)CC1` (stereo not given), the result was inactive.
The entry for `O=C(O)C1CCCCC1C(=O)NCCc1ccncc1` (stereo not given) is “inactive”.
For `O=C(Nc1nccs1)c1ccc(Cl)cc1[N+](=O)[O-]`, the molecule was classed as inactive.
Consider `Cc1ccc2c(c1)C1CN(C)CCC1N2C(=O)COc1ccccc1F` (stereo not given), for which the result was inactive.
Turning to `CCc1nc(C)ccc1OCC(=O)NCCCN(C)C`, the molecule was called inactive.
As to `CN1C(=O)NC(c2cccc(O)c2)C(C(=O)c2cccs2)C1(O)C(F)(F)F` (stereo not given), the molecule was classed as inactive.
For the molecule `Cc1cccc(N2C(=O)CS/C2=N\NC(=O)c2ccc(Br)cc2)c1C`, the molecule was called inactive.
With `N#Cc1nc(Cc2cccc3ccccc23)oc1NCCCN1CCOCC1`, the result was inactive.
On to `Cc1ccc(/C=N/NC(=O)Cc2cccn2C)cc1`, for which the outcome was inactive.
Turning to `O=C(Cc1ccccc1)NCC(=O)Nc1cccc(Cl)c1`, the molecule was classed as inactive.
The entry for `CC(=O)c1ccc(NC(=O)CN2CCCCCC2)cc1` is “inactive”; for `CSC(=Nc1ccc(Cl)cc1)N[n+]1ccccc1` it is “inactive”.
As to `CC(=O)Nc1ccc(S(=O)(=O)Nc2nc3ccccc3nc2Nc2cccc(S(N)(=O)=O)c2)cc1`, the molecule was classed as inactive.
As for `COCCNC(=O)c1cccc(OC2CCN(Cc3ccccc3C)CC2)c1`, the call was inactive.
Regarding `Cc1ccc(C(=O)N/N=C\c2sccc2C)cn1`, the result was inactive.
On to `CN(C)CCCOC(=O)c1sc2ccccc2c1Cl`, for which the call was inactive.
The entry for `COc1c2ccccc2nc2ccccc12` is “inactive”; for `CCn1cc(C(=O)O)c(=O)c2cc(F)c(N3CCN(C(=S)NC(=O)c4ccc(Br)cc4)CC3)cc21` it is “inactive”.
As for `O=C(NCc1ccccc1)N[C@@H](Cc1c[nH]c2ccccc12)C(=O)O`, the call was inactive.
As for `CCn1cc(C(=O)NCCO)c(=O)c2cc(F)c(N3CCN(C)CC3)cc21`, the call was inactive.
The entry for `CCn1nnnc1NCc1cccc(Cl)c1` is “inactive”; for `O=C(O)c1cn(-c2ccc(F)cc2)c2cc(Cl)c(F)cc2c1=O` it is “inactive”.
As for `COc1cccc(NC(=O)CSc2nncn2-c2ccccn2)c1`, the molecule was classed as inactive.
The entry for `O=C(NC1CC1)C1CCN(C2CCN(C(=O)Cc3ccc(F)cc3)CC2)CC1` is “inactive”; for `O=C(NC(CO)C(O)c1ccc([N+](=O)[O-])cc1)C(Cl)Cl` (stereo not given) it is “inactive”; for `CN1CCCN(S(=O)(=O)c2ccc3ccccc3c2)CC1` it is “inactive”.
Consider `NS(=O)(=O)OCCCc1ccc(C(F)(F)F)cc1`, for which the molecule was called inactive.
For the molecule `N#CCC(=O)N/N=C/c1ccccc1Cl`, the molecule was called inactive.
In the case of `COc1ccc(-c2nc3ccc(C(=O)NCC(OC)OC)cc3nc2-c2ccc(OC)cc2)cc1`, the molecule was classed as inactive.
As for `Cc1cc(C)c(S(=O)(=O)Nc2ccccc2C(=O)OCC(=O)NCc2ccccc2)c(C)c1`, the molecule was called inactive.
In the case of `CCOC(=O)c1cccc(NC(=O)c2cccs2)c1`, the call was inactive.
In the case of `Cc1ccc(NC(=O)c2cc(NC(=O)CCCC(=O)O)ccc2Cl)cc1Cl`, the molecule was called inactive.
As for `O=C(CCCOc1ccc(Cl)cc1Cl)NNC(=O)C1CCC1`, the outcome was inactive.
As for `CCCCN1/C(=C/c2cccc[n+]2C)Sc2cc(NC(C)=O)ccc21`, the call was inactive.
The entry for `CC(C)CC(=O)N1CCN(C(=O)CCC2CCCC2)CC1` is “inactive”.
The entry for `O=C(NCc1cccnc1)C1c2ccccc2C(=O)N1Cc1ccccc1` (stereo not given) is “inactive”; for `O=Cc1ccc(O)cc1O` it is “inactive”.
The entry for `CCC(C)NC(=O)c1cn(CC)c2cc(N3CCN(C)CC3)c(F)cc2c1=O` (stereo not given) is “inactive”; for `Cc1ccn2cc(-c3ccc4c(c3)NC(=O)CO4)nc2c1` it is “inactive”.
In the case of `O=C(CN(C(=O)CNS(=O)(=O)c1ccccc1)C1CCCC1)NCc1ccco1`, the molecule was classed as inactive.
As for `O=c1[nH]cc(N=Cc2cc([N+](=O)[O-])ccc2O)c(=O)[nH]1`, the molecule was classed as inactive.
For `CC(Sc1nc2ccccc2o1)C(=O)O` (stereo not given), the call was inactive.
The entry for `Cc1cc(C)cc(CSc2nnc(C)c(=O)[nH]2)c1` is “inactive”.
For the molecule `CCCCN(C)C(=O)c1ccc(S(=O)(=O)N2CCOCC2)cc1`, the call was inactive.
Regarding `COc1ccc(-c2nnn(-c3ccc(Cl)cc3Cl)c2N)cc1`, the result was inactive.
In the case of `Cc1cc(C)c2c(N)c(C(=O)c3ccc(Cl)c(Cl)c3)sc2n1`, the molecule was called inactive.
For the molecule `Cn1c(-c2ccc(CN3CCCCC3)o2)nc2ccccc21`, the call was inactive.
The entry for `O=C(NCC1CCCO1)c1cc2ccccc2oc1=O` (stereo not given) is “inactive”; for `CN(C)C(=O)CSc1nnc(Cc2ccc([N+](=O)[O-])cc2)o1` it is “inactive”.
Regarding `CSc1nc2ccc(Cl)cc2[nH]1`, the outcome was inactive.
The entry for `Cn1cc(S(=O)(=O)NCC2CCCO2)c(=O)n(C)c1=O` (stereo not given) is “inactive”; for `CN1C2=CC=CC=CC2=[N+](C)C12C=CC(=[N+]([O-])[O-])C=C2[N+](=O)[O-]` (stereo not given) it is “inactive”.
For `Cc1cc(N2CCCCC2)c(F)cc1[N+](=O)[O-]`, the molecule was called inactive.
Turning to `O=C(N/N=C/c1ccc(-c2ccc(Br)cc2)o1)c1ccc2c(c1)OCO2`, the call was inactive.
As for `Cc1ccc(-n2ncc3c(=O)[nH]cnc32)c(C)c1`, the outcome was inactive.
Turning to `CC(=O)N1CSCC1C(=O)N1CCN(c2ccc(N3CCOCC3)nn2)CC1` (stereo not given), the call was inactive.
As for `CCCCNC(=O)NS(=O)(=O)c1ccc(C(=O)OC)o1`, the call was inactive.
`O=C(c1cccs1)N1CCC(N2CCN(c3ccccc3)CC2)CC1`: the molecule was classed as inactive.
The entry for `N#Cc1c(/N=C/c2cccs2)sc2c1CCCCC2` is “inactive”; for `Cc1ccc(NC(=O)CCNC(=O)c2ccccc2)cc1F` it is “inactive”.
`Cc1c(/C=N/NC(=O)c2sc3ccccc3c2Cl)cnn1C`: the molecule was classed as inactive.
Consider `Cc1cc(C)cc(N(C(=O)CNC(=O)c2cccs2)C(C(=O)NC2CCCC2)c2cccnc2)c1` (stereo not given), for which the result was inactive.
Turning to `CC(C)OC(=O)Cn1c(=O)sc2ccccc21`, the outcome was inactive.
With `CC(=O)Nc1cccc(NS(=O)(=O)Cc2ccc(Cl)cc2)c1`, the result was inactive.
Take `COc1ccc(C(=O)NNS(=O)(=O)c2ccccc2)cc1OC`: the call was inactive.
On to `O=C(NCc1ccccc1)c1ccc(CNc2c(N3CCCC3)c(=O)c2=O)cc1`, for which the call was inactive.
In the case of `C[C@H]1COc2c(N3CCN(C)CC3)c(F)cc3c(=O)c(C(=O)O)cn1c23`, the molecule was called inactive.
On to `CCCCc1cc(=O)oc2cc(C)cc(OCC(=O)NCC3CCC(C(=O)O)CC3)c12` (stereo not given), for which the result was inactive.
The entry for `Cc1ccc(CNC(=O)CCC(=O)Nc2nnc(C)s2)cc1` is “inactive”.
On to `CCOc1cc(S(=O)(=O)N2CCN(CC)CC2)ccc1Cl`, for which the call was inactive.
Consider `O=C(NCc1ccc2c(c1)OCO2)c1ccc2c(c1)C(=O)N(Cc1cccnc1)C2=O`, for which the call was inactive.
For `CCOC(=O)C1CCN(C(=O)CCc2nc3ccccc3[nH]2)CC1`, the outcome was inactive.
The entry for `NS(=O)(=O)c1ccc(CCNS(=O)(=O)c2cccc(C(=O)O)c2)cc1` is “inactive”; for `O=C(NC(=O)c1ccccc1)OCC1CCCN2CCCCC12` (stereo not given) it is “inactive”.
As to `N=c1ccccn1CC(O)COc1ccccc1` (stereo not given), the molecule was called inactive.
Turning to `COc1cc(/C=C2/C(=O)NN(c3ccc(C)c(Cl)c3)C2=O)cc([N+](=O)[O-])c1O`, the outcome was inactive.
As for `O=C(O)c1ccc(S(=O)(=O)NC2CC2)cc1`, the outcome was inactive.
On to `C#CCOCCOCCOCCNc1nc(N2CCN(C(=O)[C@H](Cc3ccc(O)cc3)n3cc([C@@H](N)C(C)CC)nn3)CC2)nc(N2CCN(C(=O)[C@H](Cc3cc4ccccc4[nH]3)n3cc([C@@H](N)Cc4ccc(O)cc4)nn3)CC2)n1` (stereo not given in full), for which the call was inactive.
`NC1=NC(c2cccc(O)c2)n2c(nc3ccccc32)N1` (stereo not given): the outcome was inactive.
On to `COc1ccc(CCC(=O)NCc2cn3ccccc3n2)cc1`, for which the outcome was inactive.
As to `O=C(NC(O)C(=O)c1ccccc1)c1ccc(F)cc1` (stereo not given), the molecule was called inactive.
Regarding `Cc1ccc(N2CC(C(=O)OCc3ccccc3F)CC2=O)cc1` (stereo not given), the molecule was called inactive.
As to `CCn1cc(C(=O)O)c(=O)c2cc(F)c(N3CCN(C(=S)NC(=O)c4ccccc4C)CC3)cc21`, the molecule was classed as inactive.
The entry for `COCCN1CC(=O)N2C(c3cccc(OC)c3)c3[nH]c4ccccc4c3C[C@H]2C1=O` (stereo not given in full) is “inactive”; for `O=C(NC1CCCC1)c1ccc(Br)s1` it is “inactive”; for `Cc1cccc(NCN2C(=O)c3ccccc3C2=O)c1` it is “inactive”.
In the case of `Cc1cnc(NC(=O)CN2C(=O)C3CC=CCC3C2=O)s1` (stereo not given), the molecule was called inactive.
As to `CC(C)c1ccc(C2C(C#N)=C(N)Oc3c2oc(CO)cc3=O)cc1` (stereo not given), the result was inactive.
The entry for `NC(=O)c1ccc(N=C2C(=O)Nc3ccc([N+](=O)[O-])cc32)cc1` is “inactive”; for `CC(/C=C\c1cccnc1)=C/C(=O)O` it is “inactive”; for `NCCCCCc1nnc(SCc2ccc(Cl)cc2Cl)o1` it is “inactive”.
The entry for `COc1cc2c(cc1OC)CN(C(=O)CCCN1C(=O)c3ccccc3C1=O)CC2` is “inactive”.
On to `CCOC(=O)C1=C(C(C)=O)C(c2cccnc2)C(C#N)=C(N)O1` (stereo not given), for which the molecule was classed as inactive.
On to `O=C(CSc1nc2c(c(=O)n1-c1ccc(F)cc1)SCC2)NCc1ccco1`, for which the molecule was called inactive.
For `CC(C)n1cnnc1SCC(=O)Nc1ccc(Br)cc1F`, the call was inactive.
The entry for `Cc1nn(C)c(C)c1NC(=O)c1ccc(S(=O)(=O)N(C)C)cc1` is “inactive”.
For `COc1ccc(C2C3=C(CC(C)(C)CC3=O)Nc3cc4c(cc32)OCO4)cc1` (stereo not given), the molecule was called inactive.
The entry for `O=c1ccnc(Sc2ncccc2[N+](=O)[O-])[nH]1` is “inactive”.
As to `CC[C@H]1OC(=O)[C@H](C)[C@@H](O[C@H]2C[C@@](C)(OC)[C@@H](O)[C@H](C)O2)[C@H](C)[C@@H](O[C@@H]2O[C@H](C)C[C@H](N(C)C)[C@H]2O)[C@](C)(O)C[C@@H](C)CN(C)[C@H](C)[C@@H](O)[C@]1(C)O`, the call was inactive.
The entry for `COc1cc(NS(=O)(=O)c2ccc(NC(=S)Nc3ccccc3)cc2)nc(OC)n1` is “inactive”; for `O=C1CC(=O)CC(c2ccco2)C1` it is “inactive”; for `CCn1c(CNC(=O)c2ccc(OC)cc2)nnc1SC` it is “inactive”.
The entry for `CC(=O)c1ccc(OC(=O)c2cc3ccccc3oc2=O)cc1` is “inactive”.
As to `COc1ccc(NC(=O)c2ccc3nc[nH]c3c2)cc1`, the molecule was called inactive.
Consider `COC(=O)c1cn(C(=O)c2ccco2)c2ccccc12`, for which the call was inactive.
Take `CCN1CCN(Cc2ccc(NC(=O)c3ccc(C)c(NC(=O)C(=O)c4c[nH]c5ccccc45)c3)cc2C(F)(F)F)CC1`: the outcome was inactive.
`Cn1nnnc1SCC(=O)Nc1ccccc1-c1ccccc1`: the molecule was classed as inactive.
On to `CCn1c(SCC(=O)Nc2oc(-c3ccccc3)c(-c3ccccc3)c2C#N)nnc1-c1ccco1`, for which the molecule was classed as inactive.
The entry for `Cc1ncc(CC(=O)n2cc(C(=O)c3cc(F)ccc3O)cn2)s1` is “inactive”; for `COc1ccc(C(CC(=O)O)NC(=O)C2CCCCC2)cc1` (stereo not given) it is “inactive”.
